In ChEMBL document CHEMBL3988442, “University of Dundee, Small-Polar-MMV Screening Library” (2021):
For some assays here: Measured potencies and affinities stand elsewhere.

Legend:
Set-up in all cases: scale not given: direction of the effect not stated beside the values
[1] = molecular target: Protein translocase subunit SecA (Escherichia coli (strain K12)) (UniProt P10408); test: Assay to Identify E. coli SecA ATPase Inhibitors; format: functional; conditions: 30 µM
[2] = molecular target: T1, Ubiquitin-activating enzyme e1, putative (Leishmania donovani (strain BPK282A1)) (UniProt E9BSI1); test: Leishmania donovani Ubiquitin Activating Enzyme (LdE1); format: functional; conditions: 30 µM
T1 sequence (whole entry): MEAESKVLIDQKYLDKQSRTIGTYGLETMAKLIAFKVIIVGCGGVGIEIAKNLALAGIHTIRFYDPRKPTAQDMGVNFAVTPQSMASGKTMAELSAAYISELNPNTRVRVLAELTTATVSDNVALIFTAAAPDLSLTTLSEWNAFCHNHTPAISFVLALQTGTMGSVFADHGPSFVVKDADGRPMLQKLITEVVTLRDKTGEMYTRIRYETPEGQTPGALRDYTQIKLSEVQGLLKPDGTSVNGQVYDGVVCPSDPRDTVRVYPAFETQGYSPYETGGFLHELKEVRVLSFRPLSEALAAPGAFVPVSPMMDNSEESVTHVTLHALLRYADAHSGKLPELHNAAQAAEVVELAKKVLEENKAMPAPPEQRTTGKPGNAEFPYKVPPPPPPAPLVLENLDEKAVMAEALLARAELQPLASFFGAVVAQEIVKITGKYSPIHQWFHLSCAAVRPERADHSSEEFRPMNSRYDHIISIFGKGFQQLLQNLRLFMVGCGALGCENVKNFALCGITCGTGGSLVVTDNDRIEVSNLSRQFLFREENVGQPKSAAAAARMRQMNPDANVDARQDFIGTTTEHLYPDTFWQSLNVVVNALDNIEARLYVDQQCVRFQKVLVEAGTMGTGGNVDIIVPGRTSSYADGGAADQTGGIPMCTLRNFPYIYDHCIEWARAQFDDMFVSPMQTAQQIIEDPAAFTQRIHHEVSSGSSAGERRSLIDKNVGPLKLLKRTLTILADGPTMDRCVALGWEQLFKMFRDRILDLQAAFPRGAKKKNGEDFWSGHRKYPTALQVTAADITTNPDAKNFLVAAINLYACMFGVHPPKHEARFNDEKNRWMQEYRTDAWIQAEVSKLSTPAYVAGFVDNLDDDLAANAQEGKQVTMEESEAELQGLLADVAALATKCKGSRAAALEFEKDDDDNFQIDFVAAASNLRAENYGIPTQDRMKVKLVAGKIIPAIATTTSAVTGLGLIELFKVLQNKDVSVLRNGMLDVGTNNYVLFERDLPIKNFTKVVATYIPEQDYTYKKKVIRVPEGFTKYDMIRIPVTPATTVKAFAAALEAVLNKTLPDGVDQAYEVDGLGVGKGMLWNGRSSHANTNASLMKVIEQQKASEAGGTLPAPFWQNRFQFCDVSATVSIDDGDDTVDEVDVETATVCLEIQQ

[3] = molecular target: AMP-activated protein kinase, AMPK (Homo sapiens) (UniProt P54646+O43741+P54619+Q9UGJ0+Q9Y478+Q13131+Q9UGI9); test: AMP-dependent Kinase enzyme assay. An in vitro enzyme assay that detects ADP turnover that is directly proportional to AMPK activity. This uses naive AMPK that is activated during the assay with MK-8722; format: functional; conditions: 30 µM
[4] = molecular target: Sialic acid-binding Ig-like lectin 9 (Homo sapiens) (UniProt Q9Y336); test: Hs-Siglec9 ALPHAscreen SOP 20170721; conditions: 10 µM
Trypanosoma cruzi = test: Trypanosoma cruzi phosphomannomutase and mannose-1-phosphate guanylyltransferase assay; format: functional; conditions: 10 µM
[5] = molecular target: T2, Arginase-2, mitochondrial (Homo sapiens) (UniProt P78540); test: in vitro enzyme assay to detect the production of urea directly proportional to the activity of Arginase II; format: functional; conditions: 33.3 µM; further: in the data most compounds retested in dose-response had high values
T2 sequence (whole entry): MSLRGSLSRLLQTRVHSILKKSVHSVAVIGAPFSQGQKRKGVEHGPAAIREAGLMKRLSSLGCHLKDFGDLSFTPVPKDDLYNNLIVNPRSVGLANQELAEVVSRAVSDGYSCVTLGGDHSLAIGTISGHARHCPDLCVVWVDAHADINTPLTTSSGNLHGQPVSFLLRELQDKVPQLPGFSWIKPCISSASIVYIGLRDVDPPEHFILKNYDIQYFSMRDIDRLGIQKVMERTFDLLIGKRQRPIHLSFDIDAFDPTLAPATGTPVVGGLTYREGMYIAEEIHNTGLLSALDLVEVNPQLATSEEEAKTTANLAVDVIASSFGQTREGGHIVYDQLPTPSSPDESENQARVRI

[6] = molecular target: T3, Proteasome subunit beta (Trypanosoma cruzi) (UniProt O96673); test: Trypanosoma cruzi proteasome chymotrypsin-like activity (TcProtChymo) assay.; further: in the data most compounds retested in dose-response had high values; format: functional; conditions: 9.37 µM
T3 sequence (whole entry): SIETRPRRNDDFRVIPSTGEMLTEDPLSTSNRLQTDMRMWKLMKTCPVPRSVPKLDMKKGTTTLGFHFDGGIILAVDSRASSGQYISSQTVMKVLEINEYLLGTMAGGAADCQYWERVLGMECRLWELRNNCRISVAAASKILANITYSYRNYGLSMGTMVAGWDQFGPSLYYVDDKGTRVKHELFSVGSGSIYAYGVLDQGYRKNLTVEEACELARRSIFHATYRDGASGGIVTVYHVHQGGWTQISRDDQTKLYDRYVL

Homo sapiens = organism: Homo sapiens; test: To identify inhibition of the IFN signalling (Jak-Stat) pathway via expression of an eGFP reporter gene under the control of an IFN-stimulated response element (ISRE) containing MxA promoter.; format: functional; conditions: 30 µM
[7] = molecular target: T4, Tyrosyl-tRNA synthetase, putative (Trypanosoma cruzi (strain CL Brener)) (UniProt Q4DSP6); test: Trypanosoma cruzi tyrosyl tRNA synthetase (TcYRS) _High Tyrosine SOP; format: functional; conditions: 30 µM; further: in the data most compounds retested in dose-response had high values
T4 sequence (whole entry): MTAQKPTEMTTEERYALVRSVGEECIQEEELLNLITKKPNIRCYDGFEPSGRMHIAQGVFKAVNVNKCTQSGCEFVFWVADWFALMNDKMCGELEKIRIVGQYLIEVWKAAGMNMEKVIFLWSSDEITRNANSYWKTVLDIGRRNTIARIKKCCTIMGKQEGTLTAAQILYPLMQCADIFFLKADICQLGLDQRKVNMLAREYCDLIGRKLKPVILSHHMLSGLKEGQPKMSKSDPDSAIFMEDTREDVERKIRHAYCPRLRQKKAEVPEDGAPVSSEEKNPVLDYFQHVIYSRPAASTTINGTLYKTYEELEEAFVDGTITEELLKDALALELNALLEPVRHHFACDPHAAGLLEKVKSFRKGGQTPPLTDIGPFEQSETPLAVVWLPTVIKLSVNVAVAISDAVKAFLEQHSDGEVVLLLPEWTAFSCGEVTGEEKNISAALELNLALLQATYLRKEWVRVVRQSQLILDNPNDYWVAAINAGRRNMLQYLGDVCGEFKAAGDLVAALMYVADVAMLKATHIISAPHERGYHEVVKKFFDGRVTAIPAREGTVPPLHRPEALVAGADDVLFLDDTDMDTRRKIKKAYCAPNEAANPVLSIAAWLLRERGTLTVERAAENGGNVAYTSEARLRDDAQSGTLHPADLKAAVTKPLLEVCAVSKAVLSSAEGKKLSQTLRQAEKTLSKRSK

[8] = molecular target: T4, Tyrosyl-tRNA synthetase, putative (Trypanosoma cruzi (strain CL Brener)); test: Trypanosoma cruzi tyrosyl tRNA synthetase (TcYRS) SOP; format: functional; conditions: 30 µM
[9] = molecular target: Chromo domain-containing protein 1 (Saccharomyces cerevisiae (strain ATCC 204508 / S288c) (Baker's yeast)) (UniProt P32657); test: ScCHD-1 Enzyme Inhibition Assay; format: functional; conditions: 30 µM; further: in the data most compounds retested in dose-response had high values
Chromo domain-containing protein 1 (Saccharomyces cerevisiae (strain ATCC 204508 / S288c) (Baker's yeast)), sequence (P32657 whole entry, the tested form may be a part): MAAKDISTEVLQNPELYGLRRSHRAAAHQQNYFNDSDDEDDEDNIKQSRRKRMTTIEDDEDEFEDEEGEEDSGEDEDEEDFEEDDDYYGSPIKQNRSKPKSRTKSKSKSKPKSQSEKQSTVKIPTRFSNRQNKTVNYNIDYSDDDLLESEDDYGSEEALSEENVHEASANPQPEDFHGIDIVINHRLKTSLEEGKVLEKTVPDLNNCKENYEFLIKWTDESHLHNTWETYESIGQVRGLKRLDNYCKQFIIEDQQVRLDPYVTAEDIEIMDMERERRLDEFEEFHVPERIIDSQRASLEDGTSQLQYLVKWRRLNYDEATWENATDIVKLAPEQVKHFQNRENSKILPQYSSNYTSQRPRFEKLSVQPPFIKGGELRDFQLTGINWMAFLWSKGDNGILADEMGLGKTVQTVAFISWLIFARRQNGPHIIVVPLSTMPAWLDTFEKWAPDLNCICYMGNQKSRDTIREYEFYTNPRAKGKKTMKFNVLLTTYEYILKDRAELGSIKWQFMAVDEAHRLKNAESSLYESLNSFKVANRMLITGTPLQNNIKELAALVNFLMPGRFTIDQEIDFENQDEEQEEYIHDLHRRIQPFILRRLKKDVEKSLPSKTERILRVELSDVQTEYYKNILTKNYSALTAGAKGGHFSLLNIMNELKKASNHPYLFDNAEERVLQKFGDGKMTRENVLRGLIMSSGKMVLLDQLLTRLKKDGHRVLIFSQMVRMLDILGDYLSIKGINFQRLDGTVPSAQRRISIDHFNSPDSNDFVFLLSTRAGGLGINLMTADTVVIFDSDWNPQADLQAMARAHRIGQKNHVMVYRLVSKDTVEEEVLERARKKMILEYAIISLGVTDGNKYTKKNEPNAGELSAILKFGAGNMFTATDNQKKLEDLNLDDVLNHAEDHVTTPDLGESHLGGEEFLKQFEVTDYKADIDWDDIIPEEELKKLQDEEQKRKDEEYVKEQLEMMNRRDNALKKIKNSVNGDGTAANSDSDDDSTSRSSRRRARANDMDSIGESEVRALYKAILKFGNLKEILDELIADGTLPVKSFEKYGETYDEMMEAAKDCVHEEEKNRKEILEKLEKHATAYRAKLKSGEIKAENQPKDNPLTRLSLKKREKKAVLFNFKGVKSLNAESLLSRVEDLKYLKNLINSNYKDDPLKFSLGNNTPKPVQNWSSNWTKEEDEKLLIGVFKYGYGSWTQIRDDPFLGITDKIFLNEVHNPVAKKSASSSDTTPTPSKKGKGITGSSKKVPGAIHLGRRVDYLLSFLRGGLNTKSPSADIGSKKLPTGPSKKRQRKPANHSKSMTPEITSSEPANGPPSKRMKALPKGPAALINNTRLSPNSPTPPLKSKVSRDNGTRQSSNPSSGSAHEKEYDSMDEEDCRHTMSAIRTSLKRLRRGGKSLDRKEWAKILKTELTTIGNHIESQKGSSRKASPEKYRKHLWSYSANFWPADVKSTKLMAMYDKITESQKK

Protein translocase subunit SecA (Escherichia coli (strain K12)), sequence (P10408 whole entry): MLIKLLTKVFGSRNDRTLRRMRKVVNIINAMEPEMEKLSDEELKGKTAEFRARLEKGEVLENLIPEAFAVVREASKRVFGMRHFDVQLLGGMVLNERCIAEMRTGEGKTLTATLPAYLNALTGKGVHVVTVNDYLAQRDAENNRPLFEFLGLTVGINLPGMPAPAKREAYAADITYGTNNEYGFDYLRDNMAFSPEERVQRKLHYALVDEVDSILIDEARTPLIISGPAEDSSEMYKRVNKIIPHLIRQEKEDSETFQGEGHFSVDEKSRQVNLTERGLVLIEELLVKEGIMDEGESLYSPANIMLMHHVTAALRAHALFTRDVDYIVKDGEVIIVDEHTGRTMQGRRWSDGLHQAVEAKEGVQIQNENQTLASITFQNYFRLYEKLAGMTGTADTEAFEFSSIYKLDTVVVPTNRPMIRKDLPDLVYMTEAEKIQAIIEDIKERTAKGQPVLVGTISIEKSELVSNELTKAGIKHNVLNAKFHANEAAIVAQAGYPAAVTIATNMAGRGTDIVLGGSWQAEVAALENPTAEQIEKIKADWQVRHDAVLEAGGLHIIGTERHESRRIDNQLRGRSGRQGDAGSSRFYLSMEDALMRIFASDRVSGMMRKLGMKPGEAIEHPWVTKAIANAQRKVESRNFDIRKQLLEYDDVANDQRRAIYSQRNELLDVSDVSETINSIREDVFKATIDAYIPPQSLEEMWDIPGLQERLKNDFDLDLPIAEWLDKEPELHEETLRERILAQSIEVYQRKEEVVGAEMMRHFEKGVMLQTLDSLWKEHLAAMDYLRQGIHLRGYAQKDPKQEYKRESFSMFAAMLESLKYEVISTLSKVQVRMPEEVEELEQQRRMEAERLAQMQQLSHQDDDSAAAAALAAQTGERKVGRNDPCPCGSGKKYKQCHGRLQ
Sialic acid-binding Ig-like lectin 9 (Homo sapiens), sequence (Q9Y336 whole entry): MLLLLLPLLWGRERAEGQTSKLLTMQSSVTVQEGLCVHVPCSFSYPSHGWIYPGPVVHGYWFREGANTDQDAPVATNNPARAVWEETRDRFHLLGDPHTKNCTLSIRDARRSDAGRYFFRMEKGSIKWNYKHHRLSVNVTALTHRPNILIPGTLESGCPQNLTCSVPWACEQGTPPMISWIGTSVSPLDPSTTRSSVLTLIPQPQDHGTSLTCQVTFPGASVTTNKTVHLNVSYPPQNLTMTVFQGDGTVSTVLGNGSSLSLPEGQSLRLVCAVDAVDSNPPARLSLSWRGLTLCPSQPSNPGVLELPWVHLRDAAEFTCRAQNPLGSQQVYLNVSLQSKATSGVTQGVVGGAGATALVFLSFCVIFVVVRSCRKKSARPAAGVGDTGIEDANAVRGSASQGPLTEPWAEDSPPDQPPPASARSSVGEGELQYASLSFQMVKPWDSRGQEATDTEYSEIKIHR

SMILES	Percent Effect [1] [%]	Percent Effect [2] [%]	Percent Effect [3] [%]	Percent Effect [4] [%]	Percent Effect (Trypanosoma cruzi) [%]	Percent Effect [5] [%]	Percent Effect [6] [%]	Percent Effect (Homo sapiens) [%]	Percent Effect [7] [%]	Percent Effect [8] [%]	Percent Effect [9] [%]
CN(C)S(=O)(=O)N1C[C@@H]2CC[C@H](C1)N(Cc1ccc3nsnc3c1)C2	-6.44	9.72	-22.2	43.5	3.21	21.2	4.04	4.28	2.1	12.8	-5.13
COc1cccc(CNC(CN2CCN(C)CC2)c2ccccc2)c1 (configuration not stated)	-5.66	5.41	-4.3	-1.53	-6.75	1.74	9.19	11.2	1.07	3.7	-3.35
CCn1nc(C)c2nnn(CC(=O)Nc3c(C)cccc3C)c(=O)c21	-7.15	17.3	-10.2	-3.51	5.5	-2.99	5.73	4.38	6.35	12.8	-16.1
Cc1nnc2n1CCN(CCOc1ccccc1)C2	-2.71	-1.27	9.45	-0.787	-0.308	3.66	3.43	0.176	2.08	0	-7.58
O=C(O)[C@@H]1CN(C(=O)c2cc(C3CC3)n[nH]2)C[C@H]1c1cccc(F)c1	-3.18	16.4	-3.35	7.52	2.98	-7.58	14.5	-4.38	3.12	21	-6.55
N#CC1(C(=O)N2CCN(Cc3cscn3)CC2)CCCC1	-4.16	10.1	-7.12	-4.28	-8.78	2.66	3.19	29.4	0.493	1.27	-7.41
CC(C)(C)C(=O)Cn1nc(-c2ccccc2F)ccc1=O	-3.18	6.67	5.01	9.44	0.393	-10	16.6	5.03	5.29	10.3	-6.12
CS(=O)(=O)NCc1nnc2n1CCN(Cc1cccs1)C2	-3.62	2.7	7.63	-1.91	0.684	-3.5	13.5	6.95	5.41	12.8	3.73
CN1CCN(c2cc(CCNC(=O)C3CCC3)nc(C3CC3)n2)CC1	-1.04	12.2	4.69	0.557	-4.74	-0.232	14.2	15.8	4.3	9.09	-9.84
Cc1csc(Nc2cc(C3CCCCN3C)nc(C)n2)n1 (configuration not stated)	1.97	8	7.4	-13.6	-5.71	3.5	17.5	14.7	4.25	6.41	-0.0696
CN(CC1COc2ccccc2O1)C(=O)NCCCn1cncn1 (configuration not stated)	-0.909	18.4	0.582	5.7	2.63	2.3	6.52	8.47	6.37	24.4	-11.6
COc1ccc(CNCc2c(C)nn(C)c2N2CCOCC2)cc1	-5.07	18.2	-11.5	0.605	3.82	0.21	14.5	-34.5	8.57	21.2	-13
Cc1cnn(CCC(=O)N2CCN(c3nc(C)cs3)CC2)c1	-5.41	17.7	-10.1	9.63	5.76	-2.66	11.6	1.73	4.43	24.1	-8.6
O=C(Nc1ccccc1)c1nn(C2CCS(=O)(=O)C2)c2c1CCCC2 (configuration not stated)	-4.15	5.26	5.68	0.438	-1.07	-2.37	10.3	8.39	1.06	10.4	-4.11
Cc1cccc(-c2ccc3nc(C4CCN(CC5CC5)CC4)nn3c2)c1	-0.334	5.48	-2.67	13.9	3.77	-0.399	10.2	8.44	3.12	8.64	-2.92
O=C(NCc1cc[nH]n1)N1CCCCC(N2CCCC2)C1 (configuration not stated)	-3.54	-10.5	-9.14	11.7	6.44	2.16	1.27	7.32	7.39	23.5	3.8
CC(C)c1nnc(CN2CCCC2Cn2cncn2)o1 (configuration not stated)	-4.03	18.2	-9.21	3.1	5.99	3.92	10.3	-4.77	6.8	24.4	-9.98
Cn1ccc(C(=O)N2CCN(c3cc(C#N)ccn3)CC2)cc1=O	-6.91	13.5	-11.9	26.1	4.06	-5.61	7.21	6.78	5.42	13.6	-17.3
CCOc1ccc(Cl)c(C(=O)N2CCN(C(=O)c3ccoc3C)CC2)n1	-5.76	20.8	-1.75	5.96	-4.49	-1.42	15.4	12.9	7.77	12.2	-6.62
CC(C)c1n[nH]c(C(=O)Nc2ccnn2C(C)C)c1Br	-9.82	12.7	-6.58	19.3	8.4	-6.84	9.42	39.4	7.39	13.9	-9.92
CC(CCc1ccco1)NC(=O)Nc1cc(C(F)(F)F)c[nH]c1=O (configuration not stated)	-8.08	7.89	40.7	3.56	0.467	-3.24	13.1	17	7.39	13.6	-2
CNC(=O)[C@H]1C[C@@H]2CN(C(=O)Nc3ccc(F)cc3)C[C@H]1O2	-1.87	13	7.85	4.28	1.28	9.68	9.05	18.3	7.41	16.7	-7.08
